Source: PubChem BioAssay
Only some compounds are listed: those with a hit (about 12% of all), similar ones and a draw of the others.
BAZ2B block – BAZ2B (human) inhibition | Q9UIF8 | AlphaScreen BAZ2B-H3K14Ac peptide displacement | Potency, µM (titrated, usually from 114 µM), inactives show at the highest dose activity change, negative = inhibition, hits mostly inhibitors | hit rate 4.4% among 360,000 | AID 504333; also: % is scaled to controls: 0 for no effect and ±100 for the full control effect; nearly all actives have a fitted effect of over 60% in size
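In this displacement format the biotinylated H3(5-23) peptide acetylated at Lys14 serves as ligand at 50 nM, with BAZ2B at 50 nM in PBS pH 7.4 containing 0.01% Tween-20. Donor and acceptor beads are 10 ug/mL final.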
Sfp inh – blocks B. subtilis Sfp PPTase activity; Q9F4F7; AID 1490; Biochemical Sfp PPTase activity, qHTS; hit rate 3.5% among 310,000; Potency, µM, inactives show largest response in the series, negative = inhibition, usual class: inhibitors;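 also: the enzyme is Sfp with the accession as filed and its product quenches rhodamine fluorescence; 0% = enzyme reaction without inhibitor and -100% = no enzyme wells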
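Sfp 15 nM + cpd, 15 min RT; start w/ rhodamine-CoA 5 uM, BHQ-2-YbbR 12.5 uM (final); 50 mM Hepes pH 7.6, 10 mM MgCl2, 0.01% NP-40, 0.01% BSA; read 525/598 nm at 0 and 30 min.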
L3MBTL1 block – inhibitors of human L3MBTL1; AlphaScreen L3MBTL1–H3K9me1 peptide binding; Q9Y468; hit rate 0.66% among 230,000; Potency, µM (titrated, usually from 57.1 µM), without a hit: at the top dose activity, negative = inhibition, hits mostly inhibitors; also: % is scaled to controls: 0 for no effect and ±100 for the full control effect; nearly all actives have a fitted effect of over 60% in size
Target sequence (Q9Y468 whole entry, looked up): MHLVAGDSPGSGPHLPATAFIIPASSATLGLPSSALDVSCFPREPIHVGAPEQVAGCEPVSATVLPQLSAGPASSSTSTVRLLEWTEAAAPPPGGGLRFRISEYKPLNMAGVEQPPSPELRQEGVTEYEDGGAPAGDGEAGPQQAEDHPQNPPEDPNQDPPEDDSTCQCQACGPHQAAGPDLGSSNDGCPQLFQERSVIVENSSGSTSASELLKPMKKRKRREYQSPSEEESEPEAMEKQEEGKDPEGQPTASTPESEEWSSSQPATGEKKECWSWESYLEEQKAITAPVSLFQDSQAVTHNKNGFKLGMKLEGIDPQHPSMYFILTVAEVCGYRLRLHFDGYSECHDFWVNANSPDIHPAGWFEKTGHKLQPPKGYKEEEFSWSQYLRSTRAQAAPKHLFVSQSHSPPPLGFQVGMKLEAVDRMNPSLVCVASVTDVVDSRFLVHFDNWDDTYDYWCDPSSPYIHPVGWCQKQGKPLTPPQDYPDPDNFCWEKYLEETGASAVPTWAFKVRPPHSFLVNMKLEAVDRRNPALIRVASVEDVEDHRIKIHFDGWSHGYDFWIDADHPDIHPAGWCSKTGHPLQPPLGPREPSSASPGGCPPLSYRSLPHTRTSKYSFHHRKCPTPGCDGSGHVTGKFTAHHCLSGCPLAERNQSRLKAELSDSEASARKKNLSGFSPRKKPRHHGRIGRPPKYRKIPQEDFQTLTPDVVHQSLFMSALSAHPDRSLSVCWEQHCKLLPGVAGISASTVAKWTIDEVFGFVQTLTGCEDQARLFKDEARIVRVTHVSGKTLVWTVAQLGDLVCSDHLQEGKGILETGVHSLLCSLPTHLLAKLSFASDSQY
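Displacement of a biotinylated histone H3(1-15) peptide monomethylated at Lys9 (75 nM) from L3MBTL1 (50 nM) was measured by AlphaScreen after a 30 min room-temperature compound incubation; cefsulodin titration served as intraplate control.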
JMJD2A Tudor inh – inhibitors of human JMJD2A Tudor domain. O75164. Potency, µM (doses to about 114 µM), for inactives: at the top dose activity change, negative = inhibition, actives largely listed as inhibitors. hit rate 4.4% among 390,000. AlphaScreen JMJD2A-Tudor / H3K4me3 peptide binding; also: % is scaled to controls: 0 for no effect and ±100 for the full control effect; nearly all actives have a fitted effect of over 50% in size
G9a block – inhibitors of human histone lysine methyltransferase G9a; Q96KQ7; G9a H3K9 monomethylation, AlphaScreen, 2 h; hit rate 8.8% among 350,000; Potency, µM (series often up to 102 µM), without a hit: at the highest dose activity, negative = inhibition, hits mostly inhibitors; also: % is scaled to controls: 0 for no effect and ±100 for the full control effect; nearly all actives have a fitted effect of over 75% in size
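AlphaScreen read-out: biotin-H3K9 peptide (500 nM) methylation by 20 nM enzyme with 20 uM SAM, 2 h at room temperature after 15 min compound preincubation; anti-monomethyl H3K9 antibody plus donor/acceptor beads, 10 min dark.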
HP1b chromo inh – inhibitors of HP1-beta chromodomain binding to methylated histone tails | AlphaScreen HP1-beta / biotin-H3K9me3 peptide binding | hit rate 0.56% among 390,000 | AID 540317 | P83916 | Potency, µM (titrated, usually from 114 µM), for inactives: top-dose activity change, negative = inhibition, hits mostly inhibitors; also: nearly all actives have a fitted effect of over 70% in size
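AlphaScreen: HP1-beta (50 nM) preformed 30 min with biotin-H3(1-18)K9me3 peptide (50 nM) in PBS pH 7.4, 0.01% Tween-20. Compound added for 30 min at RT, then streptavidin donor/nickel chelate acceptor beads (10 ug/mL) for 30 min.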
* = called active by the depositor; ? = inconclusive; nt = no result shown; [ ] = dose if it differs, or a comment. Calls follow the shape of the dose curve; as a rule, active = well fitted curve in the direction sought with a large enough effect; inconclusive = small, poorly fitted or top-dose-only effect, or another doubt; inactive = no such curve, though single readings can be large; an effect the other way counts as inactive or inconclusive. Potency is read from the fitted curve at half-maximal effect.

SMILES | BAZ2B block | Sfp inh | L3MBTL1 block | JMJD2A Tudor inh | G9a block | HP1b chromo inh
O=C(Nc1nc(-c2ccc(F)c(F)c2)cs1)Nc1ccc(F)cc1F | -0.8% | -6.7% | nt | -0.7% | 0.9% | 31.3%
CCOCCCNC(=O)CSc1ccccc1 | 4.7% | 19.9% | 9.0%[11.4 µM] | -7.4% | -1.4%[59 µM] | 19.6%
Cc1cnc(CNc2ncncc2-c2ccc(N(C)C)cc2)cn1 | nt | 79.4µM* | nt | nt | -46.0%[0.501 µM] | nt
Cc1nn(-c2cc(N3CCCCC3)ccc2N)c(=O)c2ccccc12 | -3.0% | 7.0% | -0.9% | -16.5% | 3.16µM* | -0.2%
C[C@H](CO)N1C[C@H](C)[C@@H](CN(C)S(=O)(=O)c2ccccc2)Oc2ccc(NS(=O)(=O)c3cccs3)cc2C1=O | nt | nt | 5.2% | -29.8% | nt | 28.1%
CCCCN(CC)C(=O)c1nn(-c2ccc(OC)cc2)c(=O)c2c1c1ccccc1n2C | nt | nt | nt | -1.7% | 2.6%[59 µM] | 53.8%
OCCCNc1nc(-c2ccccc2)nc2c1oc1ccccc12 | ? | 3.3% | 2.3% | -9.4% | 50.1µM* | 0.8%
CCn1cc(C(=O)NCc2ccccc2)c(=O)c2cc(S(=O)(=O)N3CCOCC3)ccc21 | nt | nt | nt | -14.0% | -7.2%[59 µM] | 22.8%
CCOC(=O)c1sc(Nc2ccccc2)nc1C | 3.1% | -7.8% | nt | 1.0% | 6.2% | 29.6%
CN(C)c1ccc(CNCCC2CCOC(C)(C)C2)cc1 (stereo not given) | ? | 10.8% | nt | nt | 44.7µM* | nt
CCN(CC)CCCn1c(SCC(=O)Nc2cccc(F)c2)nnc1-c1ccoc1C | 6.1% | -3.8% | nt | -7.4% | -8.3% | 24.6%
Cc1ccc2nc(N3CCN(c4ccccc4F)CC3)c3nnnn3c2c1 | -0.4% | nt | nt | -1.0% | 4.4%[59 µM] | 54.9%
CN(C)CCOc1ccccc1-c1ccccc1 | 25.1µM* | ? | nt | 0.891µM* | -40.7%[2.33 µM] | ?
CC(C)(C)c1ccc(S(=O)(=O)c2cnc(SCC(=O)Nc3ccc(F)c(Cl)c3)[nH]c2=O)cc1 | -31.2% | nt | nt | ? | -19.5%[59 µM] | 19.6%
O=C(/C=C1\NC2(CCCC2)Cc2ccccc21)N1CCOCC1 | ? | ? | -5.2% | 50.1µM* | 31.6µM* | -16.8%
COc1ccc(NC(=O)CSc2c3c(nc4ccc(Cl)cc24)CCCC3)cc1Cl | nt | nt | nt | -7.3% | -0.7%[59 µM] | 25.4%
COc1ccc(C(=O)c2coc3c2C(=O)C(=O)c2ccccc2-3)cc1 | 25.1µM* | 31.6µM* | -18.7% | ? | nt | ?
Cc1ccccc1Nc1nc(-c2sc(NC(=O)c3ccco3)nc2C)cs1 | ? | 14.1µM* | -18.3% | ? | ? | -18.3%
CC(=O)c1cccc(NC(=O)CNC(=O)c2sc3ccccc3c2Cl)c1 | 4.7% | nt | 5.4% | -11.0% | -0.9%[59 µM] | 13.9%
CCCN1C(=O)/C(=C\c2nc3ccccc3c(=O)[nH]2)c2ccccc21 | ? | ? | -11.5% | -15.8% | 31.6µM* | -13.4%
Cc1ccc(-c2csc(/C(C#N)=C(\O)CN3CCN(C(=O)c4ccco4)CC3)n2)cc1 | ? | 14.7% | nt | 79.4µM* | -47.2%[12.7 µM] | -16.9%
COc1cc(/C=N/Nc2ccc(Cl)c(C(=O)O)c2)ccc1OC(=O)c1ccco1 | ? | -4.9% | -16.7% | -14.1% | 22.4µM* | 8.3%
O=C(CCNC(=O)c1ccc(Br)cc1)Nc1cccc(S(=O)(=O)N2CCCC2)c1 | -0.8% | nt | ? | -20.7% | 44.7µM* | 1.6%
COc1ccccc1Nc1nc(-c2sc(NC(=O)CC(C)C)nc2C)cs1 | -15.8% | ? | 15.5% | ? | ? | -16.7%
CCOC(=O)C1CCCN(C(=O)c2ccc(Cl)cc2)C1 (stereo not given) | -10.3% | 27.2% | 0.8% | -4.1% | 79.4µM* | 52.4%
SMILES | BAZ2B block | Sfp inh | L3MBTL1 block | JMJD2A Tudor inh | G9a block | HP1b chromo inh
Cc1ccc(-c2csc(/C(C#N)=C(\O)CCl)n2)cc1 | -28.9% | 3.9% | nt | ? | 35.5µM* | -2.3%
CC(C)COCc1ccc(O)c2ncccc12 | 25.1µM* | 18.8% | 20µM* | 44.7µM* | -10.8%[59 µM] | 16.5%
CC(=O)c1cccc(NC(=O)CN2CCc3cc4c(cc3C2)OCCCO4)c1 | -36.8% | 3.6% | -9.8% | -12.9% | -47.4% | 21.3%
O=C(CSc1nnc(NC(=O)c2ccccc2F)s1)NCC1CCCO1 (stereo not given) | -5.2% | 50.1µM* | nt | ? | 14.1µM* | 9.9%
CCN1CCN(CC(=O)c2cc(Cl)ccc2Cl)CC1 | -23.9% | -12.0% | -27.4% | -18.5% | 14.1µM* | 24.1%
O=S(=O)(Nc1ncccn1)c1ccc(NC(=S)Nc2cccc(Cl)c2)cc1 | -13.0% | 56.2µM* | 7.9% | nt | -29.5% | nt
CCCCCCC(=O)NC(Nc1ccc(S(N)(=O)=O)cc1)C(Cl)(Cl)Cl (stereo not given) | 9.9% | 18.3% | 2.8% | 3.9% | -5.9%[59 µM] | 27.2%
Cn1cccc1CC(=O)N/N=C/C=C/c1ccco1 | 56.2µM* | 14.1µM* | 25.1µM* | ? | 12.6µM* | ?
O=C(c1ccccc1Br)N(Cc1ccccc1F)C1CCS(=O)(=O)C1 (stereo not given) | -2.1% | nt | nt | -12.2% | -1.4%[59 µM] | 43.3%
COc1cc2c(cc1OC)C(/C(C#N)=N\O)=NC(C)(C)C2 | -2.3% | 1.4% | 5.7% | -16.4% | 11.2µM* | 10.5%
Cc1ccc([N+](=O)[O-])cc1NC(=O)C[n+]1ccccc1 | -19.3% | 12.7% | 5.6% | -1.6% | -27.1% | 23.6%
CCn1c(CCNC(=O)c2cccs2)nnc1SCC(=O)c1ccc(OC)cc1 | nt | nt | nt | 28.2µM* | nt | ?
COCCNc1nc(-c2c(C)noc2C)nc2ccccc12 | nt | 1.0% | nt | nt | -13.9%[0.501 µM] | nt
COc1ccc(C(=Cc2ccccc2[N+](=O)[O-])C(=O)O)cc1 | nt | nt | nt | -4.8% | nt | 17.5%
